DYRK1A inh: blocks rat Dyrk1A kinase activity | ADP-Glo luminescence, NFATc1 peptide | Q63470 | AID 504441 | inhibition, % at 12.5 µM | actives 0.43% (n = 310,000); in the data active means inhibition above about 50%;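 further: plate controls were vehicle with enzyme for no effect and no enzyme for full effect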
PP1 inh: PP1-alpha (human) inhibition in PP5 counter-screen | actives 0.9% (n = 320,000) | inhibition, % at 6.7 µM | purified PP1alpha, OMFP fluorescence | P62136 | AID 2235;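 active means inhibition above the mean inhibition of all tested compounds plus 3 SD, computed separately for each screening campaign, cut at about 15% in these data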
HIF act: HIF pathway transcriptional activation. AID 1910. U2OS HRE-luciferase reporter, luminescence; normalized: DMSO 0%, desferrioxamine 100%. actives 0.32% (n = 300,000). activation, % at 7.5 µM (by protocol);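 active means mean activation of at least 10% of the iron chelator positive control signal, with at least half of replicates also reaching 10%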
STK33 inh: blocks human STK33 kinase activity; AID 2661; actives 0.073% (n = 320,000); purified STK33, MBP phosphorylation, ADP-Glo luminescence; inhibition, % at 10 µM;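 active means inhibition at or above 25%, using the most active replicate where run in duplicate; inactive means inhibition below 25%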
PP5 inh: PP5 (human) phosphatase inhibition. inhibition, % at 6.7 µM. AID 1987. P53041. actives 0.18% (n = 320,000). purified PP5c, OMFP substrate fluorescence;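 active means inhibition above the campaign's mean inhibition across all tested compounds plus 3 SD, cut at about 9.5% in these data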;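 further: 0% = DMSO only and 100% = 100 µM cantharidin control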
Target sequence (P53041 whole entry, looked up): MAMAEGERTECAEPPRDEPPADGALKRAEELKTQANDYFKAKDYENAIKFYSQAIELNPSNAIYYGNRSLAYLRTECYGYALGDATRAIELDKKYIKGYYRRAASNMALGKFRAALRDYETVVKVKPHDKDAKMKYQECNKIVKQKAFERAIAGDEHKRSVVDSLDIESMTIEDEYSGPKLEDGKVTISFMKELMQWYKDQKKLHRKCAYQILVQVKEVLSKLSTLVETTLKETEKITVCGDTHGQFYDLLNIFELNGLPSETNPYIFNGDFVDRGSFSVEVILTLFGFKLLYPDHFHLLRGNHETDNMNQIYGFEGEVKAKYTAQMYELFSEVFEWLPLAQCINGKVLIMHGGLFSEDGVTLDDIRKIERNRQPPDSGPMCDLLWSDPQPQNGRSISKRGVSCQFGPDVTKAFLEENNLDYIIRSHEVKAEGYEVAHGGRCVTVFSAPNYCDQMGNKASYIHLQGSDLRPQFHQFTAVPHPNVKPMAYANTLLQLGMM
An asterisk follows results filed as active; · = no result shown. In the library only some 1.5% were active in any assay of this set; here they are far more common.

SMILES	DYRK1A inh	PP1 inh	HIF act	STK33 inh	PP5 inh
COc1ccc2nc(-c3cccc(N)c3)[nH]c2c1	7.7	0.6	12.7*	6.3	-1.1
COc1ccc(C2/C=C\CN(C(=O)Nc3ccccc3-c3ccccc3)CC(=O)N2Cc2ccc(F)cc2)cc1 (stereo not drawn)	-5.0	16.0*	-1.3	-0.6	5.1
C#CCOCCOCCOCCNc1nc(N2CCN(C(=O)[C@H](Cc3ccc(O)cc3)n3cc([C@@H](N)CC(C)C)nn3)CC2)nc(N2CCN(C(=O)[C@H](Cc3cc4ccccc4[nH]3)n3cc([C@@H](N)CC(C)C)nn3)CC2)n1	·	10.8	0.4	0.3	1.3
CNC(=O)/C(C#N)=C/c1c(N2CC(C)OC(C)C2)nc2ccccn2c1=O (stereo not drawn)	-4.5	-1.8	0.6	0.0	1.3
O=C(Cc1cccc2ccccc12)NC(NC(=S)Nc1ccccc1Cl)C(Cl)(Cl)Cl (stereo not drawn)	6.7	15.9*	-0.2	·	0.9
O=C(O)c1ccc(N=Nc2c(O)[nH]c3ccccc23)cc1	4.8	-2.4	-1.7	29.1*	2.6
O=C(NC(CSCc1ccccc1)C(=O)N/N=C/c1ccc(O)cc1O)c1ccc([N+](=O)[O-])cc1 (stereo not drawn)	-1.4	8.0	42.0*	-3.5	0.8
C/C(=N\Nc1ccc2nncn2n1)c1ccccn1	·	-1.5	128.7*	0.0	-2.7
O=C1OC(c2ccccc2)=C/C1=C/N1CCOCC1	-1.0	-1.6	·	-0.2	2.5
Cc1ccc2[nH]c(C(=O)N/N=C/c3ccccc3O)c(C)c2c1	-7.5	6.1	168.9*	1.3	2.7
COCc1nnc(NC(=O)c2cc(Cl)ccc2OC)s1	-4.0	-5.0	877.5*	-1.5	1.9
CCn1c(SCC(=O)Nc2nc3ccc(C)cc3s2)nc2c(c1=O)SC(C)C2 (stereo not drawn)	10.9	16.4*	0.1	0.0	-3.3
Cc1c(NC(=O)COC(=O)c2ccc(Cl)nc2)c(=O)n(-c2ccccc2)n1C	-1.0	·	·	0.2	·
CC(C)C(NC(=O)C(C)N1C(=O)c2ccccc2C1=O)c1ccccc1 (stereo not drawn)	1.0	-2.2	-0.3	-1.6	-1.6
Cc1c(C)c2cccnc2c2ncccc12	·	16.4*	·	13.2	4.8
Cc1nnc(NC(=O)c2ccc(S(=O)(=O)N3CCCCCC3)cc2)o1	5.3	16.8*	0.3	-1.6	1.0
COc1ccc(S(=O)(=O)N2CCN(C(=O)c3ccc(C)o3)CC2)cc1	-6.1	0.2	-0.3	-0.1	2.1
O=C(NC(c1ccc(Cl)cc1)c1cc(Cl)c2cccnc2c1O)c1cccnc1 (stereo not drawn)	2.0	-0.3	-0.1	0.4	-2.3
O=C(c1cccc(S(=O)(=O)N2CCCC2)c1)N1CCN(S(=O)(=O)c2cccc(Cl)c2)CC1	2.7	·	·	·	·
COC(=O)c1cc(C)c(C)cc1NC1OC(CO)C(O)C1O (stereo not drawn)	6.5	·	·	·	·
CN(C)c1ncc(C2=C(Cl)C(=O)C(N3CCCC3)=C(Cl)C2=O)s1	-6.0	16.6*	-0.3	-1.3	9.2
O=C(N/N=C/c1ccc(-c2ccc(Br)cc2)o1)c1ccc2c(c1)OCO2	-1.3	15.6*	0.5	-0.6	4.7
CC1CCN(S(=O)(=O)c2ccc(NC(=O)c3ccncc3)cc2)CC1	-6.4	-2.6	-0.3	-2.4	0.3
CCc1nnc(NC(=O)C2CCN(C(=O)c3ccco3)CC2)s1	0.5	-0.3	0.9	0.5	0.0
O=C(Cc1c[nH]c2ccccc12)N1CCN(S(=O)(=O)c2cccc(Cl)c2Cl)CC1	0.1	1.1	·	0.1	2.3
SMILES	DYRK1A inh	PP1 inh	HIF act	STK33 inh	PP5 inh
Cc1nn(-c2ccccc2)c(C)c1/C=N/NC(=O)CSc1nnc(SCc2ccc(Cl)cc2)s1	-5.5	16.8*	1.6	-0.8	3.0
O=C(CCCCCCC(=O)Nc1ccccc1)NO	1.8	0.0	190.4*	0.0	0.3
O=C(NCCN1CCOCC1)c1cc(-c2ccccc2)on1	·	-3.5	5.9	-2.0	-0.3
Cn1c(CO)nc2c3ccccc3ccc21	3.8	4.2	35.7*	-0.3	1.6
CCC(C)(C)c1nnc(NC(=O)C2CCN(C(=O)c3ccco3)CC2)s1	-2.1	0.8	26.6*	-2.0	1.9
Cc1ccc2nc(-c3cccc(-c4cccc(Cl)c4)c3)c(NCc3ccccc3)n2c1	3.8	15.8*	-2.8	-0.3	5.4
c1ccc(-c2ccc(C(c3ccccc3)n3ccnc3)cc2)cc1 (stereo not drawn)	5.4	16.1*	0.4	-1.8	-0.8
COc1ccc(C2c3cc4c(cc3OC(N3CCOCC3)C2C)OCO4)c(OC)c1 (stereo not drawn)	-2.2	·	·	·	·
Cn1c(N/N=C/c2c[nH]c3ccccc23)nc2ccccc21	4.6	-2.2	2.3	-0.2	-1.8
CCN(CC)CCn1nc2c3c(cccc3c1=O)-c1ccccc1-2	12.0	-4.8	29.2*	2.9	2.7
O=S(=O)(Nc1cccc(-c2ccc(N3CCCCCC3)nn2)c1)c1ccc(C(F)(F)F)cc1	-6.8	16.6*	1.7	-1.8	3.5
COc1ccc(C(=O)NNC(=O)c2ccccn2)cc1	49.3	-1.8	-3.4	41.4*	1.4
O=C(NNC(=O)c1ccc([N+](=O)[O-])cc1C(=O)O)c1ccncc1	4.1	2.2	-1.8	0.1	-1.1
Cc1cc(C)nc(Sc2ncnc(N)c2[N+](=O)[O-])n1	12.2	-0.5	11.0*	-0.3	-2.0
Cc1cccc(/C=N/NC(=O)c2c(-c3ccccc3)noc2C)c1O	5.9	0.6	16.1*	1.2	0.4
COc1cccc(NC(=O)CN(C)C(=O)CCN2C(=O)C3CC=CCC3C2=O)c1 (stereo not drawn)	5.0	·	·	·	·
COc1ccccc1C(=O)NCCN=C1NS(=O)(=O)c2ccccc21	9.0	1.7	-0.1	0.1	-0.5
CCC(C(=O)NCc1ccc(F)cc1)N(Cc1cccs1)C(=O)c1snc(C(N)=O)c1N (stereo not drawn)	0.8	-3.0	-0.4	-1.5	-0.7
COc1ccc(-c2ccc(=O)n(Cc3c(F)cccc3Cl)n2)cc1	5.3	3.0	0.4	-1.9	3.7
Cc1ccc(C2(O)CN(c3ccccc3C)C3=[N+]2CCS3)cc1 (stereo not drawn)	-6.0	2.1	12.5*	0.1	2.8
Nc1ccc(S(=O)(=O)O)cn1	10.7	-5.8	-0.4	-1.9	2.5
Clc1cc2cccnc2c2ncccc12	·	9.8	·	-0.5	1.4
COc1cc(/C=C/c2ccc3cccc(O)c3n2)cc(Br)c1OC	0.7	15.2*	-3.9	0.0	0.7
C=CCn1c(SCC(=O)Nc2nccs2)nnc1-c1cc2cccc(OC)c2o1	1.6	16.7*	-0.9	-0.3	5.1
COc1ccc(C2CC(=O)c3cnn(-c4nc(C)cc(C)n4)c3C2)cc1 (stereo not drawn)	1.0	-0.4	2.6	-0.5	1.0
Cc1cc(=O)n2[nH]c(-c3ccsc3-n3c(C)ccc3C)cc2n1	1.6	16.1*	-0.7	-0.7	3.0
